We go through five compounds from PubChem BioAssay (NCATS).

Results filed as inconclusive are left out. Active and inactive are the calls of the source. Unless noted, the call rests on the fitted dose curve; in most records, active means well fitted curve in either direction with a large enough effect (not every such curve was filed as active); inconclusive means small, poorly fitted or top-dose-only effect, or another doubt; inactive means flat fitted curve, though single readings scatter.

The target of test [1] is Lysosomal acid glucosylceramidase (Homo sapiens) (UniProt P04062). The test is described as follows: Glucocerebrosidase-p2 (AID 348; in the data active means potency below about 10 µM; further: potency means the concentration at half of the fitted maximal effect). The following applies: purified GBA, blue fluorogenic substrate, 40 min. The procedure, abridged:
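Normal human glucocerebrosidase (0.2 nM) with blue fluorogenic substrate (80 uM final) in citrate/phosphate pH 5.9 with 10mM sodium taurocholate, 0.01% tween-20; 40 min RT, NaOH/glycine stop; fluorescence Ex 365/Em 440; AC50 from a titration from 0.6 nM upwards.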

Test [2] in a line: AP1 Signaling Pathway (AID 357).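 Further: ME-180 reporter cells stimulated with EGF at its EC50 level; on the % scale 0 is the no-effect control and ±100 the full control effect.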 The following applies: ME-180 AP-1-bla reporter, EGF-induced, beta-lactamase ratio, 5 h; at 7.69 µM (top of the series) unless noted. The method in brief:
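Beta-lactamase reporter under AP-1 response element, ME-180 background. Stimulus: EC50 EGF. Compound exposure 5 h, 37 °C. Detection: CCF4, 2.5 h RT, 460/530 nm. Values: AC50 from titration.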

For test [3], the target named is Cytochrome P450 1A2 (Homo sapiens) (UniProt P05177). Kind of test: p450-cyp1a2 (AID 410; calls by dose curve;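 further: -100% = full effect of reference inhibitor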). The following applies: recombinant CYP1A2, luciferin-ME demethylation, luminescence; series mostly up to 57 µM. The method in brief: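 O-Demethylation of luciferin 6' methyl ether by human CYP1A2 is monitored as luciferase luminescence. Substrate sits at Km (100uM); enzyme is 20nM. Values are scaled to 57 uM furafylline as maximal inhibition.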
Chain of Cytochrome P450 1A2 (Homo sapiens) (P05177 whole entry, looked up): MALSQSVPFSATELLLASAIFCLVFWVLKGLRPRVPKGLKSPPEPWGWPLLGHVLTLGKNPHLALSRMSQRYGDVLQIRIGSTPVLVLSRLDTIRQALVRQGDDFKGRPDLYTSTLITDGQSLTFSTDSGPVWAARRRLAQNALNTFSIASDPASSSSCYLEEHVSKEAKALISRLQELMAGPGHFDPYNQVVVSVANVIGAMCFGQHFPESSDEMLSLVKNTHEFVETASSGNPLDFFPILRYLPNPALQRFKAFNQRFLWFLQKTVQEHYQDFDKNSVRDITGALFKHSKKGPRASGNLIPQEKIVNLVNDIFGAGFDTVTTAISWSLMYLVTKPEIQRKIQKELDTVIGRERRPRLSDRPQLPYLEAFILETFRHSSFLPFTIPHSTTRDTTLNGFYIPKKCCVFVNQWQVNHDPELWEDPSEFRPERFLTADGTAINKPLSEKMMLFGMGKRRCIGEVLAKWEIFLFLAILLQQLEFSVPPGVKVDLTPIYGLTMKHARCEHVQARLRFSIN

Test [4] in a line: NFAT Signaling Pathway (AID 444).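 Further: carbachol stimulus at about its EC50 of 1 µM final; on the % scale 0 is the no-effect control and ±100 the full control effect.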 The following applies: Jurkat NFAT-bla M1, carbachol, beta-lactamase ratio, 5 h; at 7.69 µM (top of the series) unless noted. The procedure, abridged:
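Jurkat cells with NFAT-driven β-lactamase reporter and co-expressed M1 receptor, stimulated with carbachol (final 1 uM, ~EC50), compound titration, 5 h at 37 °C. CCF4 loaded 1 h at RT; 460/530 nm ratio gave %activity and AC50.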

A short description of test [5]: Stat Signaling Pathway (AID 446).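 Further: ME-180 cervical cancer cells given 40 pM IL-6 alongside compound; SIE-controlled beta-lactamase reporter measured as 460/530 nm FRET emission ratio; on the % scale 0 is the no-effect control and ±100 the full control effect.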 The following applies: ME-180 SIE beta-lactamase reporter, IL-6 stimulated, 5 h; at 7.69 µM (top of the series) unless noted. The method in brief:
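FRET read-out (405 nm excitation, 460/530 nm emission) of a beta-lactamase reporter under a STAT-inducible element in ME-180 cervical carcinoma cells. Cells with compound receive 40 pM IL-6 for 5 h. Values are normalised to AC90 stimulation and AC90 JAK-inhibitor controls.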

The target in test [6] is Glucocorticoid receptor (Homo sapiens) (UniProt P04150). The test is described as follows: GR-EFC Redistribution (AID 451; calls by dose curve; further: potency means the concentration at half of the fitted maximal effect). The following applies: CHO-K1 GR-EFC translocation, beta-gal luminescence, 2 h. The method in brief: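 CHO-K1 cells expressing nuclear EA and GR-ED fragments of b-gal; compounds titrated up to 46 uM final, 2 h at 37 C. GR nuclear translocation read as complemented b-gal luminescence after 1 h RT detection.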
Chain of Glucocorticoid receptor (Homo sapiens) (P04150 whole entry, looked up, the tested form may be a part): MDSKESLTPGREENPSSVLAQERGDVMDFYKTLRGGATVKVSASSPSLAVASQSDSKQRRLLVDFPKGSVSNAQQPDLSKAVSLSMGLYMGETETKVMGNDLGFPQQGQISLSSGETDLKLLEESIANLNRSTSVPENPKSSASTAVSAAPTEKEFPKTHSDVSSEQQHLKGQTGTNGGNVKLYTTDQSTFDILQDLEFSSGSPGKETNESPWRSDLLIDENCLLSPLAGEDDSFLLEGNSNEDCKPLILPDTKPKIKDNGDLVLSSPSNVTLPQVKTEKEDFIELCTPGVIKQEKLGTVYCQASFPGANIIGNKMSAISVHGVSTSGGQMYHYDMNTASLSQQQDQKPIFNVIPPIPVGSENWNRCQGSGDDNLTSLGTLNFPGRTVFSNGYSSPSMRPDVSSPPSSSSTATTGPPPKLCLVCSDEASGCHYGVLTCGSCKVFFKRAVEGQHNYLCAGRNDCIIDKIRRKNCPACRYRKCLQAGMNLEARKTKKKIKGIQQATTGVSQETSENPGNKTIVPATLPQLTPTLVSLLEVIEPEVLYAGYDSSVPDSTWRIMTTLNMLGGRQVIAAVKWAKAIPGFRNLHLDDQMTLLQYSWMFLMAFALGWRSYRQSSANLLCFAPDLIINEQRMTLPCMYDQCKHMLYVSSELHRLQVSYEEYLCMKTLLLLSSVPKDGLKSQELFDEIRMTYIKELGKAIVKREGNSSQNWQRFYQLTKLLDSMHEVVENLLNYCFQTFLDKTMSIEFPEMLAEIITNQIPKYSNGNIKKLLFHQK

Test [7] has as its target Mitogen-activated protein kinase 10 (Mus musculus) (UniProt Q61831). Kind of test: JNK3 AlphaScreen Assay (AID 530).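 Further: kinase came from lysate of stimulated human HepG2 cells; signal reports phosphorylation of biotinylated GST-cJun 1-79 at Ser73 with 10 µM ATP; on the % scale 0 is the no-effect control and ±100 the full control effect.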 The following applies: JNK3 lysate, c-Jun phosphorylation; series mostly up to 57.1 µM. The method in brief: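 Activity was read by AlphaScreen after JNK3-containing HepG2 lysate (cytokine pre-activated) phosphorylated biotinylated GST-cJun with 10 uM ATP at room temperature. Phospho-Ser73 cJun antibody with Protein-A acceptor beads provided detection.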

Test [8] concerns the target 3',5'-cyclic-AMP phosphodiesterase 4B (Homo sapiens) (UniProt Q07343). Kind of test: qHTS Assay for Inhibitors of PDE-IV (AID 607; active means well fitted activation curve with a large enough effect in the main read-out, with a control signal flat, not every such curve was filed as active; further: % of control where 0% means no effect). The following applies: HEK293 ACTOne CNG channel cells, membrane potential fluorescence; series mostly up to 22.9 µM. The procedure, abridged:
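Cell-based read-out of cAMP via a modified cyclic nucleotide-gated channel and membrane potential dye (535/590 nm) in HEK293 cells expressing PDE4 endogenously. Compounds tested up to 22.9 uM final; 100 uM RO 20-1724 reference.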

The target in test [9] is Cytochrome P450 3A4 (Homo sapiens) (UniProt P08684). Kind of test: qHTS Assay for Activators of Cytochrome P450 3A4 (AID 885; active means well fitted curve in the direction sought with a large enough effect; an effect the other way counts as inactive or inconclusive; further: nearly all actives have a fitted effect of over 65% in size; further: potency means the concentration at half of the fitted maximal effect). The following applies: recombinant CYP3A4, Luciferin-PPXE luminescence, 60 min; series mostly up to 57.1 µM. The procedure, abridged:
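Luminescent readout of luciferin formed from 25 uM Luciferin-PPXE (KM level) by 20 nM CYP3A4 in 200 mM KPO4, with 60 min NADPH-driven reaction at room temperature after 10 min compound exposure. Ketoconazole (57 uM) defined 100% inhibition.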

Test [10] is described as follows: qHTS Assay for Lipid Storage Modulators (AID 1519; calls by dose curve). The following applies: Drosophila S3 cells, BODIPY lipid droplet/cell ratio, laser cytometry, cells loaded with oleic acid; for activity change, negative = inhibition: at 57.5 µM (top of the series). The method in brief:
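Cells seeded at 5,000 per well were treated with compounds over a concentration series and loaded with oleic acid (400 uM, as added). Lipid droplet fluorescence (488 nm excitation, 500-530 nm channel) was read by laser-scanning cytometry and normalized to 20 uM Triacsin C.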

Test [11] in a line: Primary qHTS for small molecule stabilizers of the endoplasmic reticulum resident proteome: Secreted ER Calcium Modulated Protein (SERCaMP) assay (AID 1508630; active means well fitted curve in the direction sought with a large enough effect; an effect the other way counts as inactive or inconclusive; further: on the % scale 0 is the no-effect control and ±100 the full control effect). The following applies: SH-SY5Y GLuc-SERCaMP (Gaussia luciferase released on ER calcium loss) secretion, thapsigargin, luminescence; series mostly up to 38.4 µM. The method in brief:
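The SH-SY5Y reporter protocol was run at 3 concentrations up to 38.3 uM (primary) or 11 concentrations (follow-up): 16 h compound, 100 nM thapsigargin for 4 h, then extracellular luciferase luminescence.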

The target in test [12] is Cytochrome P450 3A4 (Homo sapiens) (UniProt P08684). Kind of test: qHTS Assay for Inhibitors and Substrates of Cytochrome P450 3A4 (AID 884; active means well fitted curve in the direction sought with a large enough effect; an effect the other way counts as inactive or inconclusive; further: nearly all actives have a fitted effect of over 50% in size; further: potency means the concentration at half of the fitted maximal effect). The following applies: recombinant CYP3A4, Luciferin-PPXE luminescence; series mostly up to 57.1 µM. The procedure, abridged:
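Luminescent readout of luciferin produced by CYP3A4 (20 nM) dealkylation of Luciferin-PPXE, 25 uM (its KM). NADPH-driven reaction ran 60 min at RT after 10 min compound preincubation; data scaled to 57 uM ketoconazole as 100% inhibition.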

A short description of test [13]: qHTS Assay for Identification of Small Molecule Agonists for Hypoxia Response Element Signaling Pathway (AID 914; active means well fitted activation curve with a large enough effect in the signal ratio, with a control signal flat, not every such curve was filed as active; the % refers to the signal ratio; further: % of control where 0% means no effect). The following applies: ME-180 (cervical carcinoma) HRE-bla reporter, beta-lactamase ratio, CoCl2, 17 h; activation: stronger effect = higher value. The procedure, abridged:
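Read-out: CCF4 FRET ratio of 460nm to 530nm emission (excitation 405nm) after 2.5 hours at room temperature, taken from HRE-bla ME-180 cells that had been exposed to compound and EC50 CoCl2 for 17 hours.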

Setting [14] is: measured here: cell count channel max response.
[15] abbreviates: measured here: lipid channel max response.

Chain of Cytochrome P450 3A4 (Homo sapiens) (P08684 whole entry, looked up): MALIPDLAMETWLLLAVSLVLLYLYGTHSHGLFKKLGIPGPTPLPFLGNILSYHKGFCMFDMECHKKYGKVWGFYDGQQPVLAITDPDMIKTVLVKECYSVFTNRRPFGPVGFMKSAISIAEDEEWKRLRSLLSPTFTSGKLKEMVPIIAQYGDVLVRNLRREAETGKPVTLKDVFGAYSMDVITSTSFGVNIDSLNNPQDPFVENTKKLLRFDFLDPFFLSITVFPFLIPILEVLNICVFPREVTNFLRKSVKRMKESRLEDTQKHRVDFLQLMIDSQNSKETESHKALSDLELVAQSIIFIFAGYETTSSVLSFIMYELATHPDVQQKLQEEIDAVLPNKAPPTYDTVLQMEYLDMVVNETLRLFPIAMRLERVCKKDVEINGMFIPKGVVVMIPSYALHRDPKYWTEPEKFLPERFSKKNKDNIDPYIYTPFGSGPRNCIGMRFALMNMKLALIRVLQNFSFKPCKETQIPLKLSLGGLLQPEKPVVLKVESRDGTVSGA
Chain of Lysosomal acid glucosylceramidase (Homo sapiens) (P04062 whole entry, looked up): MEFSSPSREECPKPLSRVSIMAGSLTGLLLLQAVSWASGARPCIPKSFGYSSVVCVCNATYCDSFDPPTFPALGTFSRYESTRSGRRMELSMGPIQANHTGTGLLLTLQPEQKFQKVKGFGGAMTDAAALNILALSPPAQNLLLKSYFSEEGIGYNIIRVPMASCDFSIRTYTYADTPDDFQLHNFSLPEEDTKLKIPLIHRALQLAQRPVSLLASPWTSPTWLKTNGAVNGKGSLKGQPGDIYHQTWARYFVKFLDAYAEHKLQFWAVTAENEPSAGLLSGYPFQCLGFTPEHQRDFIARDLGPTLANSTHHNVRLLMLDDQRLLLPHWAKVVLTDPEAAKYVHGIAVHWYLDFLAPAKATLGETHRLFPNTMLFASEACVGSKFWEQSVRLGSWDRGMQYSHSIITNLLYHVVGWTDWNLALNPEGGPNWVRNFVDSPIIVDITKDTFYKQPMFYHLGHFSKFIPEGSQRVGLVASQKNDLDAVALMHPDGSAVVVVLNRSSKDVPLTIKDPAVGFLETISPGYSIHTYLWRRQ
Chain of 3',5'-cyclic-AMP phosphodiesterase 4B (Homo sapiens) (Q07343 whole entry, looked up): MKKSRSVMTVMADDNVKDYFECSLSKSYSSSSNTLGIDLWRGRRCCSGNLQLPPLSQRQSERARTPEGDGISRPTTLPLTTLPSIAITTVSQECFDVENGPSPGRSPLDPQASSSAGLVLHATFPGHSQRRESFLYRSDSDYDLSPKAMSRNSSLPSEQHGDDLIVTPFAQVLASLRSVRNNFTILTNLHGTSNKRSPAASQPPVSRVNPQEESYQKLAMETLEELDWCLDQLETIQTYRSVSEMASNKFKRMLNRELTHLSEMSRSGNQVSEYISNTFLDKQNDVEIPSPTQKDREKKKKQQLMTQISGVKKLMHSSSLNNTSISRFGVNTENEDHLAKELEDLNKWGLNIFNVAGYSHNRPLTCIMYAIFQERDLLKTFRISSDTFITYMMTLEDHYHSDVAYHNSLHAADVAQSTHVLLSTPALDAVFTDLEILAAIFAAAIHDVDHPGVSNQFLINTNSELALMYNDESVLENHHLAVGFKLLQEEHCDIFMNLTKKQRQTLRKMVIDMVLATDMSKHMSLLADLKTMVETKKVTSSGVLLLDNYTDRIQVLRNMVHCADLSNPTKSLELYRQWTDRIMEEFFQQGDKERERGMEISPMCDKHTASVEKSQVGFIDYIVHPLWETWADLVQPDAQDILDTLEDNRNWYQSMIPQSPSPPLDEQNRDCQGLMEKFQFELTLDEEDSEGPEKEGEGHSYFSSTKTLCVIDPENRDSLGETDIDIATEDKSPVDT

For the compound `CC(=O)N1CCC2(CC1)CN(C(c1ccccc1)c1ccccc1)C2`, the results for the Potency in test [1], in test [6] and in test [9] were > 11.4 µM (inactive), > 46 µM (inactive) and 15.8 µM (active), respectively. Also, the activity change, negative = inhibition in test [2] is 14.1% (inactive); in test [4], -5.45% (inactive); in test [10], 1.46% (inactive). Besides, the Potency result in test [3], in test [8] and in [11] was “inactive” in each case. Moreover, in test [5], the activity, negative = inhibition was -8.55% (inactive). Besides, the compound was classed as inactive in test [7]. For the same compound, the max response in [10] (setting [14]) is 13.6%; in test [10] (setting [15]), 21%.
As for `O=C(c1cccc(F)c1)N1CCC[C@@]2(CCN(c3ccncc3)C2)C1`, the Potency in test [1] is > 11.4 µM (inactive); in [6], > 46 µM (inactive); in test [12] it was 0.316 µM (active). The activity change, negative = inhibition in test [2] is -0.222% (inactive); in [4], -14.9% (inactive); in [10], 6.94% (inactive). Besides, the Potency entry in test [3], in test [8], in [9] and in test [11] was “inactive” each time. Moreover, in test [5], the activity, negative = inhibition is -5.12% (inactive). The call in [7] was inactive. Further, the max response in test [10] (setting [14]) came out at 20%; in [10] (setting [15]), 29.4%.
In the case of `O=C(c1ccco1)N1CCC2(CC1)CN(c1ccccc1)C2`, the figures for the Potency in test [1] and in [6] were > 11.4 µM (inactive) and > 46 µM (inactive), respectively. Further, the activity change, negative = inhibition in test [2] was -1.6% (inactive); in [4], 28.4% (inactive); in [10], 6.46% (inactive). For the same compound, the Potency result in [3], in [8], in test [12] and in test [11] was “inactive” each time. For the same compound, in test [5], the activity, negative = inhibition was -9.25% (inactive). Moreover, the result in [7] was inactive. In test [13], the activation is -3.45% (inactive). Further, the values for the max response in [10] (setting [14]) and in test [10] (setting [15]) were 15.8% and 25.8%, respectively.
Consider `CS(=O)(=O)N1CCC2(CCCN(C(=O)Nc3cccc(C#N)c3)C2)CC1`, for which the results for the Potency in test [1] and in test [6] were > 11.4 µM (inactive) and > 46 µM (inactive), respectively. For the same compound, the activity change, negative = inhibition in test [2] was 2.54% (inactive); in test [4], 1.96% (inactive); in test [10], 6.12% (inactive). For the same compound, the Potency entry in test [3], in test [8], in test [9] and in test [11] was “inactive” each time. In test [5], the activity, negative = inhibition is 1.15% (inactive). In [7], the result was inactive. Moreover, the max response was 14.7% in test [10] (setting [14]) and 21% in test [10] (setting [15]).
`Cc1noc(C)c1C(=O)N1CCC2(CCN(C(=O)Nc3ccccc3)CC2)CC1`: the Potency was > 11.4 µM (inactive) in [1] and > 46 µM (inactive) in test [6]. The activity change, negative = inhibition in test [2] is -7.04% (inactive); in test [4], -2.66% (inactive); in test [10] it was 3.9% (inactive). Besides, the Potency result in test [3], in [8], in test [12] and in test [11] was “inactive” throughout. The activity, negative = inhibition in test [5] is -7.75% (inactive). Also, the compound was classed as inactive in test [7]. The figures for the max response in test [10] (setting [14]) and in test [10] (setting [15]) were -0.903% and 4.81%, respectively.
